Test results published in the supplement of paper PMC10849652.
About 7,900 targets were measured; listed, in parts, are those with a hit and a random draw of the rest. About 0.6% of all pairs of compound and target were hits.

What was measured:
Experiment in all cases: log2 fold change, soluble protein after heating vs DMSO (PISA); higher = thermal stabilisation; K562 cells, 10 uM, 30 min; active = over 0.2 and 3.5 SD of the protein, either way, in both replicates (recomputed)
[1] = compound: COC1=CC=C(C=C1)CN2C=CC3=C2C=C(C=C3)C(=O)NO
Summary of the method: (§1)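 For each measurement, 10 μM compound was applied for 30 min to K562 cells at 2×10^6 cells/mL. Aliquots were heated for 3 min across 48°C-58°C, pooled, and extracted in PBS with 0.5% NP-40 at 4°C; the supernatant after 21,000xg for 90 min was soluble protein. This was quantified by TMTpro 16plex LC-MS/MS with channel sums equalised, and thermal stability was reported relative to control samples from duplicates, on a log2 fold-change scale.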

filanesib = compound: CON(C)C(=O)N1N=C(c2cc(F)ccc2F)S[C@@]1(CCCN)c1ccccc1 [filanesib]
Summary of the method: as §1

zotarolimus = compound: CO[C@H]1C[C@@H]2CC[C@@H](C)[C@@](O)(O2)C(=O)C(=O)N2CCCC[C@H]2C(=O)O[C@H]([C@H](C)C[C@@H]2CC[C@H](n3cnnn3)[C@H](OC)C2)CC(=O)[C@H](C)/C=C(\C)[C@@H](O)[C@@H](OC)C(=O)[C@H](C)C[C@H](C)/C=C/C=C/C=C/1C [zotarolimus]
Summary of the method: as §1

idasanutlin = compound: COc1cc(C(=O)O)ccc1NC(=O)[C@@H]1N[C@@H](CC(C)(C)C)[C@](C#N)(c2ccc(Cl)cc2F)[C@H]1c1cccc(Cl)c1F [idasanutlin]
Summary of the method: as §1

alisertib = compound: COc1cc(Nc2ncc3c(n2)-c2ccc(Cl)cc2C(c2c(F)cccc2OC)=NC3)ccc1C(=O)O [alisertib]
Summary of the method: as §1

[2] = compound: COc1cc2nc(-c3cc(F)ccc3O)nc(N[C@@H]3CNC[C@H]3C(C)(C)O)c2cc1OC
Summary of the method: as §1

gefitinib = compound: COc1cc2ncnc(Nc3ccc(F)c(Cl)c3)c2cc1OCCCN1CCOCC1 [gefitinib]
Summary of the method: as §1

[3] = compound: COc1cccc2cc(-c3nc([C@H]4CC[C@H](C(=O)O)CC4)n4ncnc(N)c34)[nH]c12
Summary of the method: as §1

lapatinib = compound: CS(=O)(=O)CCNCc1ccc(-c2ccc3ncnc(Nc4ccc(OCc5cccc(F)c5)c(Cl)c4)c3c2)o1 [lapatinib]
Summary of the method: as §1

pictilisib = compound: CS(=O)(=O)N1CCN(Cc2cc3nc(-c4cccc5[nH]ncc45)nc(N4CCOCC4)c3s2)CC1 [pictilisib]
Summary of the method: as §1

[4] = compound: CS(=O)(=O)c1ccc(-c2cnc(N)c(C(=O)Nc3ccccc3)n2)cc1
Summary of the method: as §1

crizotinib = compound: C[C@@H](Oc1cc(-c2cnn(C3CCNCC3)c2)cnc1N)c1c(Cl)ccc(F)c1Cl [crizotinib]
Summary of the method: as §1

[5] = compound: C[C@@H]1COCCN1C2=NC(=NC(=C2)C3(CC3)S(=O)(=O)C)C4=C5C=CNC5=CC=C4
Summary of the method: as §1

[6] = compound: C[C@H](C1=CC=C(C=C1)C(=O)NC2=C3C=CNC3=NC=C2)N
Summary of the method: as §1

duvelisib = compound: C[C@H](Nc1ncnc2nc[nH]c12)c1cc2cccc(Cl)c2c(=O)n1-c1ccccc1 [duvelisib]
Summary of the method: as §1

gandotinib = compound: Cc1cc(Nc2cc(CN3CCOCC3)c3nc(C)c(Cc4ccc(Cl)cc4F)n3n2)n[nH]1 [gandotinib]
Summary of the method: as §1

tozasertib = compound: Cc1cc(Nc2cc(N3CCN(C)CC3)nc(Sc3ccc(NC(=O)C4CC4)cc3)n2)n[nH]1 [tozasertib]
Summary of the method: as §1

[7] = compound: Cc1cc(SCc2sc(-c3ccc(C(F)(F)F)cc3)nc2C)ccc1OCC(=O)O
Summary of the method: as §1

doramapimod = compound: Cc1ccc(-n2nc(C(C)(C)C)cc2NC(=O)Nc2ccc(OCCN3CCOCC3)c3ccccc23)cc1 [doramapimod]
Summary of the method: as §1

ispinesib = compound: Cc1ccc(C(=O)N(CCCN)[C@@H](c2nc3cc(Cl)ccc3c(=O)n2Cc2ccccc2)C(C)C)cc1 [ispinesib]
Summary of the method: as §1

UniProt Q9Y6H3, sequence (Q9Y6H3 whole entry, looked up): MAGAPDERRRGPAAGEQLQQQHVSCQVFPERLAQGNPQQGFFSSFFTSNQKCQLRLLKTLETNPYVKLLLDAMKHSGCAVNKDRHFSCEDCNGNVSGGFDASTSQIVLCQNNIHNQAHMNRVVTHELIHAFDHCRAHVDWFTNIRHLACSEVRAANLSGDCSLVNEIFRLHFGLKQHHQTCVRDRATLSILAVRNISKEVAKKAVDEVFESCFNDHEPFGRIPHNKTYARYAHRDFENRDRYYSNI
UniProt Q96GS6, sequence (Q96GS6 whole entry, looked up): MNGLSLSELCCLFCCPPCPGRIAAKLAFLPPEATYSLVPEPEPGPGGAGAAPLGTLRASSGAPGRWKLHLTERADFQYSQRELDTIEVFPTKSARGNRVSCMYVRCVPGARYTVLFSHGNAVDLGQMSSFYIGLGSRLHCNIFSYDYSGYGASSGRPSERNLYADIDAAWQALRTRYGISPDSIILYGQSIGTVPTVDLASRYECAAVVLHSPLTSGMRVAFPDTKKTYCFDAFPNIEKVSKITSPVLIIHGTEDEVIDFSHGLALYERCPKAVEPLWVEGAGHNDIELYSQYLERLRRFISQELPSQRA
UniProt P21283, sequence (P21283 whole entry, looked up): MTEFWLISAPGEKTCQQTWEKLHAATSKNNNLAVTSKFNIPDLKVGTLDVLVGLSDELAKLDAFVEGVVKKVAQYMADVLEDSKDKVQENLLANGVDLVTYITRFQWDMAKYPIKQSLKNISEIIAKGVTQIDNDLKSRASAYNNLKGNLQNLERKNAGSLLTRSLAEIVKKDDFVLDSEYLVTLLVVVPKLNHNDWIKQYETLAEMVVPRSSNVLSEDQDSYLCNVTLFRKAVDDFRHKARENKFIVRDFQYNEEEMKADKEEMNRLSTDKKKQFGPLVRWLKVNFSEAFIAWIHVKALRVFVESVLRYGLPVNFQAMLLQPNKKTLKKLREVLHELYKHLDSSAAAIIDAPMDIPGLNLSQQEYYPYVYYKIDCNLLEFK
UniProt O43823, sequence (O43823 whole entry, looked up): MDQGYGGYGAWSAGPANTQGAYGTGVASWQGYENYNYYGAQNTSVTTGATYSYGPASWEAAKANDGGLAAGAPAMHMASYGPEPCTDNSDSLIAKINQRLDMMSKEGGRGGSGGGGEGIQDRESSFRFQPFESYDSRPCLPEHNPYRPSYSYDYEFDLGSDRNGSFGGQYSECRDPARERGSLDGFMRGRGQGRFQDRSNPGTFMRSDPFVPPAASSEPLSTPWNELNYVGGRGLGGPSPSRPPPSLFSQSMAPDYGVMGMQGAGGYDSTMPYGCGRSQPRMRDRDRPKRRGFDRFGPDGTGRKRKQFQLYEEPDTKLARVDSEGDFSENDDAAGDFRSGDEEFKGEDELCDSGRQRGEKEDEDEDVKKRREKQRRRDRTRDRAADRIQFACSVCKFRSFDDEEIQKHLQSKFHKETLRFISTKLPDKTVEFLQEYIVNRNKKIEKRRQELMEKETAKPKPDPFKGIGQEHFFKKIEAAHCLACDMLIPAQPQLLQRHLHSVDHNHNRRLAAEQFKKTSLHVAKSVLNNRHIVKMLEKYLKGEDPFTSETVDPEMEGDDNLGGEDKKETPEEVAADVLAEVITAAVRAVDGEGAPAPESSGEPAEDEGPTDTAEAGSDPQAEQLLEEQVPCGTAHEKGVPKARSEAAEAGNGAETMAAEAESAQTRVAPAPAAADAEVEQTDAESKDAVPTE
UniProt Q92685, sequence (Q92685 whole entry, looked up): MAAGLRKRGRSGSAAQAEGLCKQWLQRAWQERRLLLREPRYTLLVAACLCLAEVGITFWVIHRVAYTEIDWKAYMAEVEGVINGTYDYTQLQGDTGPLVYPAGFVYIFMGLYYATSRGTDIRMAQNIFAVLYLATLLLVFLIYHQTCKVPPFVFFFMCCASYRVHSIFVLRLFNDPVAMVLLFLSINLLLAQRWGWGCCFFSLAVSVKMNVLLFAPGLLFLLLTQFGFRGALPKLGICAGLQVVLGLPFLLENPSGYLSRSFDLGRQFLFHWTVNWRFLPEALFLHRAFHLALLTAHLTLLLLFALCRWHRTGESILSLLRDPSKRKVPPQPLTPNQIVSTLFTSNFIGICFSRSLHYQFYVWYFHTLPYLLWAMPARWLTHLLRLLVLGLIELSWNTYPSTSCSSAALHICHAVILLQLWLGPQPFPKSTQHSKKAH
UniProt O95433, sequence (O95433 whole entry, looked up): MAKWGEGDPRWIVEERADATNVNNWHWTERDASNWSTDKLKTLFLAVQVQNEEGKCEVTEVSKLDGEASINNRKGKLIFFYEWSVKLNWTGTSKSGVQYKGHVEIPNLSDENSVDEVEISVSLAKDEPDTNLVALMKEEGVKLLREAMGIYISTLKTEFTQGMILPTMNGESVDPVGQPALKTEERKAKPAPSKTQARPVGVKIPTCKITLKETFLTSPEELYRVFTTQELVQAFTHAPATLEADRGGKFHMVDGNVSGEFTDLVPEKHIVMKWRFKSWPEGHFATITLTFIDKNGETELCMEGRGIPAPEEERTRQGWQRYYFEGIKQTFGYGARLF
UniProt Q8IUR7, sequence (Q8IUR7 whole entry, looked up): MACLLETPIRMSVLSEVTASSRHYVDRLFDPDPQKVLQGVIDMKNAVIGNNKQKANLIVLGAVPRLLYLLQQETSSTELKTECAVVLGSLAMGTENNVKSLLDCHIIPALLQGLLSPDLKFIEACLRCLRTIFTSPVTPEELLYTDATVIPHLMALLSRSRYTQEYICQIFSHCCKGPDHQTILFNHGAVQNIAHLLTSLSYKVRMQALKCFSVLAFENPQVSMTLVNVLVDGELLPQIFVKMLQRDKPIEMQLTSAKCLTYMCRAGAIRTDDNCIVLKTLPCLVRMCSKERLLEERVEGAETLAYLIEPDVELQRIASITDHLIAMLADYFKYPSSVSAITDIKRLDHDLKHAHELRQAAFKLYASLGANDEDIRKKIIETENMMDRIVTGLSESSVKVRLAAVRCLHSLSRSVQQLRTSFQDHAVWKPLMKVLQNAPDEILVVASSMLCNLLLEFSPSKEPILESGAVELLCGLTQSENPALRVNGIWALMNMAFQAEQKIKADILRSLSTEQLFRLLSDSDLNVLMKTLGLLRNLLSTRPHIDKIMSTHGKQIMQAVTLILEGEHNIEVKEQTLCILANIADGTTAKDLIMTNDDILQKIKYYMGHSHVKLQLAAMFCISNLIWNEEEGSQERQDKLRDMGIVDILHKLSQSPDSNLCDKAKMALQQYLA
UniProt Q9H8Y5, sequence (Q9H8Y5 whole entry, looked up): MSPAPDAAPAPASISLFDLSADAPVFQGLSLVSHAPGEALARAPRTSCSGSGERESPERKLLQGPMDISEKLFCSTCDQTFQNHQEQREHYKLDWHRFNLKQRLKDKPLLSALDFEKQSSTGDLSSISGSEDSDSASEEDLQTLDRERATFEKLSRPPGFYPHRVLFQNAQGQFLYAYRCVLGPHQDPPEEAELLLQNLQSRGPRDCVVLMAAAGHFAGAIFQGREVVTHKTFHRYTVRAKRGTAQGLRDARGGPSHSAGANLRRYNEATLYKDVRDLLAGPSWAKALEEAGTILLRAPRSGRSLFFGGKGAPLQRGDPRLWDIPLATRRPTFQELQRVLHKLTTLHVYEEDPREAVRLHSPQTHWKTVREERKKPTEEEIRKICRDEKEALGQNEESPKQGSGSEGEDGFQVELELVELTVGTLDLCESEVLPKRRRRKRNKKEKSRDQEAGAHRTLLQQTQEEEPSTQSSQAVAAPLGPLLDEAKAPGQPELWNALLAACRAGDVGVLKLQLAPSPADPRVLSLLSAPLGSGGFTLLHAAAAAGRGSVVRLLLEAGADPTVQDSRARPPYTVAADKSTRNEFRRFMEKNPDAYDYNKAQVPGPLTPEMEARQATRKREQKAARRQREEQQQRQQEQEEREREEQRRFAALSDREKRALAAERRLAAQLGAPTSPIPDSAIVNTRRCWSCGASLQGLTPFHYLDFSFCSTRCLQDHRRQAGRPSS
UniProt Q02252, sequence (Q02252 whole entry, looked up): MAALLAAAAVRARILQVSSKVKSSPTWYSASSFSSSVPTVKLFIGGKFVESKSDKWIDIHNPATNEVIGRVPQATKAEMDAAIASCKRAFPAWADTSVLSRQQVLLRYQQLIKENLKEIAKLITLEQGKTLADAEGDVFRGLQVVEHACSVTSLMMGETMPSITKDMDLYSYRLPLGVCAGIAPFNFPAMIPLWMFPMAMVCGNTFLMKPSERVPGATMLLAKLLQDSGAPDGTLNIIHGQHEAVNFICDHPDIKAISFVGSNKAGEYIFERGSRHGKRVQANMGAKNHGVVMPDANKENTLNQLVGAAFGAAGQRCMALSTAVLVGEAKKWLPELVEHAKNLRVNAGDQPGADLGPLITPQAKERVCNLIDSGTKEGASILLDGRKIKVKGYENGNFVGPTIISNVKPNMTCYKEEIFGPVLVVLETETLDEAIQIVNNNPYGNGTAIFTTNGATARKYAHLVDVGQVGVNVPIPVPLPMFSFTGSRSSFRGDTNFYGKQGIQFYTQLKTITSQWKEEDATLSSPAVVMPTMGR
UniProt P53680, sequence (P53680 whole entry, looked up): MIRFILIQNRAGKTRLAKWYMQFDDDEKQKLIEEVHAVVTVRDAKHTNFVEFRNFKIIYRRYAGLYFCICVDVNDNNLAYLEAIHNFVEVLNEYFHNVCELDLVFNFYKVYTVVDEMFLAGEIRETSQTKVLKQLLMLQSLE
UniProt Q9Y312, sequence (Q9Y312 whole entry, looked up): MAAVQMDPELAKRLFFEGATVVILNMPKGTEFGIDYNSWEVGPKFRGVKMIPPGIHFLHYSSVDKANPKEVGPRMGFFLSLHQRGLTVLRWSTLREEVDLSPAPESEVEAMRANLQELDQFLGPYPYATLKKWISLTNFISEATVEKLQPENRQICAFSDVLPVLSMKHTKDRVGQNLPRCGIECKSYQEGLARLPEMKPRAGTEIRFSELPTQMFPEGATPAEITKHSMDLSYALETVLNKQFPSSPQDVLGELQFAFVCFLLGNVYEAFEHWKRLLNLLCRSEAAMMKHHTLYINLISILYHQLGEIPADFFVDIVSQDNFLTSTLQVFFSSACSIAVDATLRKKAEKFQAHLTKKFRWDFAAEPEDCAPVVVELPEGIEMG
UniProt O00244, sequence (O00244 whole entry, looked up): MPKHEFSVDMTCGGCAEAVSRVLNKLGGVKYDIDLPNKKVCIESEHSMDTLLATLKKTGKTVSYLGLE

Target	log2 fold change [1]	log2 fold change (filanesib)	log2 fold change (zotarolimus)	log2 fold change (idasanutlin)	log2 fold change (alisertib)	log2 fold change [2]	log2 fold change (gefitinib)	log2 fold change [3]	log2 fold change (lapatinib)	log2 fold change (pictilisib)	log2 fold change [4]	log2 fold change (crizotinib)	log2 fold change [5]	log2 fold change [6]	log2 fold change (duvelisib)	log2 fold change (gandotinib)	log2 fold change (tozasertib)	log2 fold change [7]	log2 fold change (doramapimod)	log2 fold change (ispinesib)
ACSF3 (UniProt Q4G176)	-0.099 (inactive)	-0.045 (inactive)	-0.01 (inactive)	0.051 (inactive)	0.001 (inactive)	-0.053 (inactive)	-0.096 (inactive)	0.054 (inactive)	-0.004 (inactive)	0.064 (inactive)	0.018 (inactive)	0.063 (inactive)	-0.002 (inactive)	0.026 (inactive)	0.014 (inactive)	0.09 (inactive)	0.023 (inactive)	0.022 (inactive)	-0.027 (inactive)	0.174 (inactive)
ANKZF1 (UniProt Q9H8Y5)	-0.005 (inactive)	0.249 (inactive)	0.048 (inactive)	0.235 (inactive)	-0.034 (inactive)	0.042 (inactive)	-0.001 (inactive)	-0.022 (inactive)	-0.046 (inactive)	-0.002 (inactive)	0.031 (inactive)	-0.037 (inactive)	-0.135 (inactive)	0.174 (inactive)	-0.15 (inactive)	0.007 (inactive)	0.021 (inactive)	-0.068 (inactive)	-0.059 (inactive)	-0.349 (inactive)
ANP32E (UniProt Q9BTT0)	0.027 (inactive)	0.011 (inactive)	0.066 (inactive)	0.061 (inactive)	0.045 (inactive)	-0.039 (inactive)	0.021 (inactive)	-0.027 (inactive)	-0.011 (inactive)	0.06 (inactive)	-0.021 (inactive)	0.055 (inactive)	0.12 (inactive)	-0.16 (inactive)	0.036 (inactive)	-0.082 (inactive)	0.096 (inactive)	0.026 (inactive)	-0.014 (inactive)	0.002 (inactive)
ATOX1 (UniProt O00244)	0.471 (active)	-0.122 (inactive)	0.113 (inactive)	-0.096 (inactive)	-0.062 (inactive)	-0.388 (inactive)	-0.036 (inactive)	-0.07 (inactive)	0.314 (inactive)	-0.015 (inactive)	-0.051 (inactive)	-0.057 (inactive)	0.235 (inactive)	-0.269 (inactive)	0.144 (inactive)	0.068 (inactive)	0.038 (inactive)	-0.071 (inactive)	0.051 (inactive)	0.212 (inactive)
AKAP8 (UniProt O43823)	0.026 (inactive)	0.035 (inactive)	-0.105 (inactive)	0.052 (inactive)	-0.046 (inactive)	-0.002 (inactive)	-0.049 (inactive)	0.067 (inactive)	0.014 (inactive)	0.101 (inactive)	0.047 (inactive)	-0.104 (inactive)	0.077 (inactive)	0.062 (inactive)	0.032 (inactive)	-0.036 (inactive)	0.005 (inactive)	0.061 (inactive)	0.033 (inactive)	-0.103 (inactive)
ATP6V1C1 (UniProt P21283)	-0.012 (inactive)	0.029 (inactive)	0.08 (inactive)	0.016 (inactive)	-0.069 (inactive)	-0.091 (inactive)	-0.286 (inactive)	-0.206 (inactive)	-0.046 (inactive)	-0.022 (inactive)	-0.05 (inactive)	0.1 (inactive)	-0.05 (inactive)	0.14 (inactive)	0.049 (inactive)	0.033 (inactive)	0.116 (inactive)	0.041 (inactive)	0.015 (inactive)	0.122 (inactive)
ADRM1 (UniProt Q16186)	0.088 (inactive)	0.008 (inactive)	0.057 (inactive)	-0.073 (inactive)	-0.031 (inactive)	-0.029 (inactive)	-0.055 (inactive)	-0.045 (inactive)	0.022 (inactive)	-0.013 (inactive)	0.006 (inactive)	-0.109 (inactive)	-0.028 (inactive)	0.138 (inactive)	-0.036 (inactive)	-0.056 (inactive)	-0.028 (inactive)	0.069 (inactive)	0.041 (inactive)	-0.05 (inactive)
ABHD17A isoform 2 (UniProt Q96GS6)	-0.194 (inactive)	0.086 (inactive)	0.012 (inactive)	0.034 (inactive)	0.032 (inactive)	0.069 (inactive)	0.081 (inactive)	0.027 (inactive)	-0.038 (inactive)	0.077 (inactive)	-0.027 (inactive)	-0.135 (inactive)	-0.03 (inactive)	-0.015 (inactive)	-0.008 (inactive)	-0.283 (inactive)	-0.024 (inactive)	0.016 (inactive)	0.004 (inactive)	-0.129 (inactive)
ATP23 (UniProt Q9Y6H3)	0.003 (inactive)	-0.082 (inactive)	0.005 (inactive)	0.032 (inactive)	-0.033 (inactive)	-0.096 (inactive)	-0.062 (inactive)	0.067 (inactive)	0.007 (inactive)	0.018 (inactive)	-0.002 (inactive)	-0.116 (inactive)	0.044 (inactive)	0.072 (inactive)	-0.124 (inactive)	-0.128 (inactive)	0.002 (inactive)	0.046 (inactive)	-0.051 (inactive)	-0.188 (inactive)
ALDH6A1 (UniProt Q02252)	-0.128 (inactive)	-0.025 (inactive)	0.024 (inactive)	-0.032 (inactive)	-0.09 (inactive)	0.029 (inactive)	0.04 (inactive)	0.066 (inactive)	0.02 (inactive)	0.063 (inactive)	-0.008 (inactive)	0.042 (inactive)	0.109 (inactive)	0.009 (inactive)	0.106 (inactive)	-0.057 (inactive)	-0.054 (inactive)	0.008 (inactive)	0.033 (inactive)	-0.042 (inactive)
AHSA1 (UniProt O95433)	-0.029 (inactive)	-0.061 (inactive)	0.003 (inactive)	-0.064 (inactive)	-0.037 (inactive)	0.109 (inactive)	0.022 (inactive)	0.031 (inactive)	-0.02 (inactive)	-0.023 (inactive)	0.035 (inactive)	0.034 (inactive)	0.058 (inactive)	-0.026 (inactive)	0.027 (inactive)	-0.077 (inactive)	0.015 (inactive)	0.023 (inactive)	-0.029 (inactive)	-0.003 (inactive)
AP2S1 (UniProt P53680)	-0.031 (inactive)	0.037 (inactive)	0.013 (inactive)	-0.033 (inactive)	-0.159 (inactive)	0.023 (inactive)	0.017 (inactive)	-0.061 (inactive)	-0.022 (inactive)	-0.023 (inactive)	-0.022 (inactive)	-0.106 (inactive)	0.453 (inactive)	-0.151 (inactive)	0.04 (inactive)	-0.046 (inactive)	-0.054 (inactive)	0.046 (inactive)	0.031 (inactive)	0.077 (inactive)
AAR2 (UniProt Q9Y312)	0.022 (inactive)	0.111 (inactive)	0.042 (inactive)	0.002 (inactive)	-0.129 (inactive)	0.104 (inactive)	0.075 (inactive)	0.058 (inactive)	-0.005 (inactive)	-0.082 (inactive)	-0.06 (inactive)	-0.081 (inactive)	0.019 (inactive)	0.054 (inactive)	0.045 (inactive)	-0.29 (inactive)	0.011 (inactive)	0.021 (inactive)	-0.038 (inactive)	0.085 (inactive)
ALG3 (UniProt Q92685)	0.109 (inactive)	-0.095 (inactive)	0.06 (inactive)	-0.212 (inactive)	-0.001 (inactive)	0.035 (inactive)	-0.046 (inactive)	0 (inactive)	0.104 (inactive)	0.006 (inactive)	-0.067 (inactive)	0.087 (inactive)	0.001 (inactive)	-0.077 (inactive)	0.057 (inactive)	-0.107 (inactive)	-0.019 (inactive)	0.049 (inactive)	0.006 (inactive)	-0.086 (inactive)
ARMC8 (UniProt Q8IUR7)	0.056 (inactive)	0.048 (inactive)	0 (inactive)	-0.016 (inactive)	-0.08 (inactive)	-0.014 (inactive)	-0.029 (inactive)	-0.016 (inactive)	0.046 (inactive)	0.005 (inactive)	0.005 (inactive)	0.013 (inactive)	0.005 (inactive)	-0.015 (inactive)	0.07 (inactive)	-0.045 (inactive)	0.063 (inactive)	0.165 (inactive)	0.014 (inactive)	0.051 (inactive)
